Assay in all cases: DAPPL (digital affinity profiling via proximity ligation, sequencing); 10 mM Tris-HCl pH 7.5, 50 mM NaCl, 1 mM DTT, 4% glycerol, room temperature, 30 min; GST-TFs on glutathione beads, 16-mer random dsDNA library, 0.1% formaldehyde crosslink after washing; high values mean tight binding
The target of one assay is T1, FLI1 (Homo sapiens, UniProt Q01543 1-452).
T1 sequence: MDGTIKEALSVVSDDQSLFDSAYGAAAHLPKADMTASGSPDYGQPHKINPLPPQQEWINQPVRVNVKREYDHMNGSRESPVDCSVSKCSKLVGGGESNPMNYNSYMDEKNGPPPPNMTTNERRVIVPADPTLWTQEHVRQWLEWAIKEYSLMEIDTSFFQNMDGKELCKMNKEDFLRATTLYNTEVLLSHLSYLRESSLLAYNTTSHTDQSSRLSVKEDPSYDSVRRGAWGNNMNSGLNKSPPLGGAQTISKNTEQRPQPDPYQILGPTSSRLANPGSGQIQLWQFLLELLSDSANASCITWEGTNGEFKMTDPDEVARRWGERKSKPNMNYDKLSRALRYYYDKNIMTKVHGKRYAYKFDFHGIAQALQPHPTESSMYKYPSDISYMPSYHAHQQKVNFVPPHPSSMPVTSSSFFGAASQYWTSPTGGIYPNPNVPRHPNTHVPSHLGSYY
Particulars: protein: recombinant; tags: N-terminal GST; dsDNA, one strand shown. The gist of the method: (§1)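 Sequencing on an Illumina NextSeq500 followed washing, crosslinking with 0.1% formaldehyde, proximity ligation (BsaI/T4 ligase, 1 h, 37 °C) and PCR amplification of pools that had been incubated for 30 min at room temperature with 200 nmole of a random double-stranded 16-mer DNA library in Tris/NaCl/DTT/glycerol buffer. Each pool held DNA-barcoded human transcription factors, expressed in yeast as GST fusions and captured on glutathione beads, plus a tag-only sample. Binding signal is a hexamer's read frequency for a factor divided by its frequency in the tag-only sample.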

The next assay addresses T2, ELK1 (Homo sapiens, UniProt P19419 1-428).
T2 sequence: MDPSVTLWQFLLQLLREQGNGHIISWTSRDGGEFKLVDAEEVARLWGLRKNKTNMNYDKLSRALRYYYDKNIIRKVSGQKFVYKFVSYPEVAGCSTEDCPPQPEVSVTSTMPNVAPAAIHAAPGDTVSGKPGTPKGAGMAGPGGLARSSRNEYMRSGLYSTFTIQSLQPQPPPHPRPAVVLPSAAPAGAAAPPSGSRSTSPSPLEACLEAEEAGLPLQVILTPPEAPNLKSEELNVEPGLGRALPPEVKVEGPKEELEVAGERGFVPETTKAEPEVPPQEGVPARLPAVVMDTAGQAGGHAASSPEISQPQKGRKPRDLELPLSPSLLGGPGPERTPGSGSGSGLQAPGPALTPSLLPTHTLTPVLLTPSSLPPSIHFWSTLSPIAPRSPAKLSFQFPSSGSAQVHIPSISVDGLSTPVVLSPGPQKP
Particulars: protein: recombinant; tags: N-terminal GST; dsDNA, one strand shown. An outline of the steps:
as §1

The target in another assay is T3, GABPA (Homo sapiens, UniProt Q06546 1-454).
T3 sequence: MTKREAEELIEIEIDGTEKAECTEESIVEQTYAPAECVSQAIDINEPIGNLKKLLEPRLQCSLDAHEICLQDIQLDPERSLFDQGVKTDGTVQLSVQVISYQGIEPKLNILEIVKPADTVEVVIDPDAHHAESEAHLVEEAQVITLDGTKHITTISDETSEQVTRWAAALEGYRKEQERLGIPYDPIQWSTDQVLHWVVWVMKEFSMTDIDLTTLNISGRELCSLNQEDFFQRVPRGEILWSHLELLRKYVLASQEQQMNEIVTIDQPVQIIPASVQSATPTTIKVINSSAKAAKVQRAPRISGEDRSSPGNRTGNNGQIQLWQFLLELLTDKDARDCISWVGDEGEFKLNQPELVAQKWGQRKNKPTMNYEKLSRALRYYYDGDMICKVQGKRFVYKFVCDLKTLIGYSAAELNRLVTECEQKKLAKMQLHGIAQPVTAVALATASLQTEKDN
Particulars: protein: recombinant; tags: N-terminal GST; dsDNA, one strand shown. An outline of the steps: as §1

The target of the next assay is T4, ERG (Homo sapiens, UniProt P11308 1-479).
T4 sequence: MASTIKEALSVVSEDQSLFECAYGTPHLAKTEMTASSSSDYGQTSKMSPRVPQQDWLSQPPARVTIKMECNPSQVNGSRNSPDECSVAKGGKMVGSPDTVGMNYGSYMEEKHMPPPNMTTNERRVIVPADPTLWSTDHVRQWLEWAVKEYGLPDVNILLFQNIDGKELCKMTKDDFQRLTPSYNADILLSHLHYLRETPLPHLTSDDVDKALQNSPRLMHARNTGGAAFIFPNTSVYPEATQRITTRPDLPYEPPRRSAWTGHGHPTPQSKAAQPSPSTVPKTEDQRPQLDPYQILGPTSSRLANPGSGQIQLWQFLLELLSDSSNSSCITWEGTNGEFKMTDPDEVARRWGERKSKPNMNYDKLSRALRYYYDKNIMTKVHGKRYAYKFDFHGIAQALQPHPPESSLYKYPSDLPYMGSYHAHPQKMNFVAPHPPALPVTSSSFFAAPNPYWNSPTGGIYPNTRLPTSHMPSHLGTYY
Particulars: protein: recombinant; tags: N-terminal GST; dsDNA, one strand shown. An outline of the steps: as §1

For a further assay, the target named is ELF1 (Homo sapiens, UniProt P32519 1-619). To be noted: protein: recombinant; tags: N-terminal GST; dsDNA, one strand shown. An outline of the steps: as §1
Another assay addresses T5, EHF (Homo sapiens, UniProt Q9NZC4 1-300).
T5 sequence: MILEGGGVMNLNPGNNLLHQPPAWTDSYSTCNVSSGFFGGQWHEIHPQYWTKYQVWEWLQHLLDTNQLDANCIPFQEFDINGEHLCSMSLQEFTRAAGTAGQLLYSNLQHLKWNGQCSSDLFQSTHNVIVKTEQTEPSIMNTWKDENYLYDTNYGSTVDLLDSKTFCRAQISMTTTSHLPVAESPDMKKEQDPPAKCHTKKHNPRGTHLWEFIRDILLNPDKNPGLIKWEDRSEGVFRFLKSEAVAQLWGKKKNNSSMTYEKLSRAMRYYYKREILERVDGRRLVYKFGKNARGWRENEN
Particulars: protein: recombinant; tags: N-terminal GST; dsDNA, one strand shown. The gist of the method:
as §1

Another assay concerns the target SPI1 (Homo sapiens, UniProt P17947 1-270). Particulars: protein: recombinant; tags: N-terminal GST; dsDNA, one strand shown. An outline of the steps:
as §1

A further assay concerns the target SPIB (Homo sapiens, UniProt Q01892 1-262). To be noted: protein: recombinant; tags: N-terminal GST; dsDNA, one strand shown. The gist of the method:
as §1

For another assay, the target named is T6, ELK3 (Homo sapiens, UniProt P41970 1-407).
T6 sequence: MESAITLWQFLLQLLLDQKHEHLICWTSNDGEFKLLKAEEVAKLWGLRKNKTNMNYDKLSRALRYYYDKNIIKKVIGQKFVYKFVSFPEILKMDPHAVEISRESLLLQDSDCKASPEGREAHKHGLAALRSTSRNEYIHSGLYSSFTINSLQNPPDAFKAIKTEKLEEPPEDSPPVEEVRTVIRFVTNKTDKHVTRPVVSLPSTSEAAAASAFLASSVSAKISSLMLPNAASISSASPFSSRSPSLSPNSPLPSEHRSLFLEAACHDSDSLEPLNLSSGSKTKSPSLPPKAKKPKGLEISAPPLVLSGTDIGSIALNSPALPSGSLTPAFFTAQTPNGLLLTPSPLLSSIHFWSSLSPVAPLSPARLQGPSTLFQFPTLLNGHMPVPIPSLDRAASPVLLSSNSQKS
To be noted: protein: recombinant; tags: N-terminal GST; dsDNA, one strand shown. The gist of the method:
as §1

The target of a further assay is T7, FEV (Homo sapiens, UniProt Q99581 1-238).
T7 sequence: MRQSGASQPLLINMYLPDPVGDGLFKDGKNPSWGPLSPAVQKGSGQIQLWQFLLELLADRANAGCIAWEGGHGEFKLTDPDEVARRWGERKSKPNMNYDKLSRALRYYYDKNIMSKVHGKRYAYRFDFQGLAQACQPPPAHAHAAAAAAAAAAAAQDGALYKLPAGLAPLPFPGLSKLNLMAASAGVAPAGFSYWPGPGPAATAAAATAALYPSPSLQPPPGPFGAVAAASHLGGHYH
To be noted: protein: recombinant; tags: N-terminal GST; dsDNA, one strand shown. The gist of the method: as §1

The target in another assay is ETV5 (Homo sapiens, UniProt P41161 1-510). Particulars: protein: recombinant; tags: N-terminal GST; dsDNA, one strand shown. An outline of the steps: as §1
The next assay addresses HSF1 (Homo sapiens, UniProt Q00613 1-529). Particulars: protein: recombinant; tags: N-terminal GST; chain copies: 3; dsDNA, one strand shown. An outline of the steps: as §1
The next assay concerns the target T8, SPIC (Homo sapiens, UniProt Q8N5J4 1-248).
T8 sequence: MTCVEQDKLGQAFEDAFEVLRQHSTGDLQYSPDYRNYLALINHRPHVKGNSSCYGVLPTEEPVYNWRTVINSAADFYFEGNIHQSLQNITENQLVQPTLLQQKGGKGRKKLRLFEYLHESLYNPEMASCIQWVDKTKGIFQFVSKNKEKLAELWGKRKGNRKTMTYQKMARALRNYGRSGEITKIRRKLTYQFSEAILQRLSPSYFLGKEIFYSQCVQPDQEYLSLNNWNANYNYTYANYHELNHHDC
To be noted: protein: recombinant; tags: N-terminal GST; dsDNA, one strand shown. The gist of the method:
as §1

The next assay addresses ELF4 (Homo sapiens, UniProt Q99607 1-663). Particulars: protein: recombinant; tags: N-terminal GST; dsDNA, one strand shown. An outline of the steps:
as §1

The target in another assay is T9, ELK4 (Homo sapiens, UniProt P28324-2 1-405).
T9 sequence: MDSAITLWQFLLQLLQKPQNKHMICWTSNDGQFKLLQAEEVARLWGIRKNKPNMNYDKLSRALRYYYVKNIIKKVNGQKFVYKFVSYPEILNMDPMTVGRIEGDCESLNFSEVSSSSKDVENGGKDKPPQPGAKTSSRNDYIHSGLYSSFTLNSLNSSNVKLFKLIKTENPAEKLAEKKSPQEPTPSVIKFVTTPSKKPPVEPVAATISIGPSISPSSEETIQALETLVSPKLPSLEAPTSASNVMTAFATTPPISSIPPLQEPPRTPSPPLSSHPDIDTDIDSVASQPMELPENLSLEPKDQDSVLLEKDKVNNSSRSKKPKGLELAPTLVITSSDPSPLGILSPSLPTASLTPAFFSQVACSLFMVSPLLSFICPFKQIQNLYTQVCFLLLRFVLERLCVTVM
Particulars: protein: recombinant; tags: N-terminal GST; dsDNA, one strand shown. An outline of the steps: as §1

For the next assay, the target named is T10, ETV2 (Homo sapiens, UniProt O00321 1-342).
T10 sequence: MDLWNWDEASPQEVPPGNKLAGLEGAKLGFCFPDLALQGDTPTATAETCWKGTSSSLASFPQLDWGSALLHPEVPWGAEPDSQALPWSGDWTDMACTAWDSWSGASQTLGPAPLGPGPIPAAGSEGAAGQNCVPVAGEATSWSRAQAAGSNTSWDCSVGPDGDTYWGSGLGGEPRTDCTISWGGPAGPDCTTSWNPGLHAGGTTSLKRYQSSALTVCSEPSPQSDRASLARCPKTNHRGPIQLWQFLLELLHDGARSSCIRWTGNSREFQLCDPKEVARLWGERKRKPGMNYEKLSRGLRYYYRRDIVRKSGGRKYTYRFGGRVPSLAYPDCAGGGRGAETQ
Particulars: protein: recombinant; tags: N-terminal GST; dsDNA, one strand shown. An outline of the steps: as §1

In a further assay the target is T11, ELF3 (Homo sapiens, UniProt P78545 1-371).
T11 sequence: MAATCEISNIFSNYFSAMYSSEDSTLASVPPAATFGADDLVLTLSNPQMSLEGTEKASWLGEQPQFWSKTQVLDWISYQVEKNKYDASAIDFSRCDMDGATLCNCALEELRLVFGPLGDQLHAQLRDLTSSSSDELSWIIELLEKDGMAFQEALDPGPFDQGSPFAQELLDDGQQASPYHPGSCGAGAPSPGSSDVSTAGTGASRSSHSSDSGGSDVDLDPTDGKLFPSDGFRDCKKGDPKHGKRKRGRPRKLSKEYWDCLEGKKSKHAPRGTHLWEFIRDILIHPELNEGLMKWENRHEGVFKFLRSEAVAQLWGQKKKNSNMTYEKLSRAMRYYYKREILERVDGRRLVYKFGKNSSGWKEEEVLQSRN
To be noted: protein: recombinant; tags: N-terminal GST; dsDNA, one strand shown. An outline of the steps:
as §1

The next assay has as its target ETV1 (Homo sapiens, UniProt P50549 1-477). To be noted: protein: recombinant; tags: N-terminal GST; dsDNA, one strand shown. An outline of the steps: as §1

Sequence of SPIB (Q01892 whole entry): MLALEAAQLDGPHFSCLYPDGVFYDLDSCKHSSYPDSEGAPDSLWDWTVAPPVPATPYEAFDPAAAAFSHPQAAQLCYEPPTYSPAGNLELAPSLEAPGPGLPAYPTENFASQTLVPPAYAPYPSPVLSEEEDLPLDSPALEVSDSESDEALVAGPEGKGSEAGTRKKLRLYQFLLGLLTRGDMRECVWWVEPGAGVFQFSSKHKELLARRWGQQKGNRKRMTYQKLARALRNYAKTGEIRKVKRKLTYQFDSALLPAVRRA
Sequence of ETV5 (P41161 whole entry): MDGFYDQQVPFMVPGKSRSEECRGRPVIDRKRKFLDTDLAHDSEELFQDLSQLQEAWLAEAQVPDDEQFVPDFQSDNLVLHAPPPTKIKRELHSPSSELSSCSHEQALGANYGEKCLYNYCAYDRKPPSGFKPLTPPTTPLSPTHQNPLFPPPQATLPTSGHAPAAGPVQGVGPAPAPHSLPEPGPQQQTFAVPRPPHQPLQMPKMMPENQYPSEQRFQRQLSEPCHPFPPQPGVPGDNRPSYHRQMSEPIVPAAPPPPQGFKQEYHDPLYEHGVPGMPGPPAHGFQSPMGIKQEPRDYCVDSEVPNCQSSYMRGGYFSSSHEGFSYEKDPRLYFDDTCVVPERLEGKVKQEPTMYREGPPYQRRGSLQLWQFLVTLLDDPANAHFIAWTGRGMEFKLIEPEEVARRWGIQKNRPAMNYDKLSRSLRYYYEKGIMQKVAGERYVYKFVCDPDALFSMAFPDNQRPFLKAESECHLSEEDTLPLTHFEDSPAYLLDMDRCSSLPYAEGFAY
Sequence of ELF4 (Q99607 whole entry): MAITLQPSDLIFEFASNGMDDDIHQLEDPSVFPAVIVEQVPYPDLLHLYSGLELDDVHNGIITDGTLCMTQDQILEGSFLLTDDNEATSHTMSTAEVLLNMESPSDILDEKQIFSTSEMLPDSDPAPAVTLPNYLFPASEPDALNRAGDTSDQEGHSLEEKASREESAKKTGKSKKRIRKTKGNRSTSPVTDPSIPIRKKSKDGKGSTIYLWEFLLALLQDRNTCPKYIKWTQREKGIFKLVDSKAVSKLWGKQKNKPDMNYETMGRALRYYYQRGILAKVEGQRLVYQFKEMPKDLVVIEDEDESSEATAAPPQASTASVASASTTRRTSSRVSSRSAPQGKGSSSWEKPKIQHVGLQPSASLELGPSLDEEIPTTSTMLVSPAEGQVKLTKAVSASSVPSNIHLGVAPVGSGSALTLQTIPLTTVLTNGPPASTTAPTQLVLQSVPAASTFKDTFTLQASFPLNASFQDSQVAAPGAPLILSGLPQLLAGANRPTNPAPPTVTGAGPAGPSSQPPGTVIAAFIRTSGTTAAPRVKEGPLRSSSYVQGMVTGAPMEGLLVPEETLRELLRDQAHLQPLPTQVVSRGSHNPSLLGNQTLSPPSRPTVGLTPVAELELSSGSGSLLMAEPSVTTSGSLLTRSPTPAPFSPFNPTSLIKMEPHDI
Sequence of HSF1 (Q00613 whole entry): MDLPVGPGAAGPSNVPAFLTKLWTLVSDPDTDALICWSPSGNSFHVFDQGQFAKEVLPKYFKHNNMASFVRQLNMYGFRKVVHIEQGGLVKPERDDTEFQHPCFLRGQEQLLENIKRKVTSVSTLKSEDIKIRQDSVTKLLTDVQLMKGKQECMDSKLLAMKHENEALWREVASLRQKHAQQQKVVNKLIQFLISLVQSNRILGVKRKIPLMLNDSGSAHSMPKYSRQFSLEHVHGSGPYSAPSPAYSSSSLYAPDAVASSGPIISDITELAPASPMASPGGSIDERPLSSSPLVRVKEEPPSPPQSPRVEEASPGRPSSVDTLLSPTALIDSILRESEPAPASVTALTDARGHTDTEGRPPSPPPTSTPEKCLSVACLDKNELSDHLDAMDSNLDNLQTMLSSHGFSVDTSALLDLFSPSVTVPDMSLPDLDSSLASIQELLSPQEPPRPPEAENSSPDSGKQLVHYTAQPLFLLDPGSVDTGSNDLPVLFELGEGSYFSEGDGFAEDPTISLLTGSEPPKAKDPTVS
Sequence of ELF1 (P32519 whole entry): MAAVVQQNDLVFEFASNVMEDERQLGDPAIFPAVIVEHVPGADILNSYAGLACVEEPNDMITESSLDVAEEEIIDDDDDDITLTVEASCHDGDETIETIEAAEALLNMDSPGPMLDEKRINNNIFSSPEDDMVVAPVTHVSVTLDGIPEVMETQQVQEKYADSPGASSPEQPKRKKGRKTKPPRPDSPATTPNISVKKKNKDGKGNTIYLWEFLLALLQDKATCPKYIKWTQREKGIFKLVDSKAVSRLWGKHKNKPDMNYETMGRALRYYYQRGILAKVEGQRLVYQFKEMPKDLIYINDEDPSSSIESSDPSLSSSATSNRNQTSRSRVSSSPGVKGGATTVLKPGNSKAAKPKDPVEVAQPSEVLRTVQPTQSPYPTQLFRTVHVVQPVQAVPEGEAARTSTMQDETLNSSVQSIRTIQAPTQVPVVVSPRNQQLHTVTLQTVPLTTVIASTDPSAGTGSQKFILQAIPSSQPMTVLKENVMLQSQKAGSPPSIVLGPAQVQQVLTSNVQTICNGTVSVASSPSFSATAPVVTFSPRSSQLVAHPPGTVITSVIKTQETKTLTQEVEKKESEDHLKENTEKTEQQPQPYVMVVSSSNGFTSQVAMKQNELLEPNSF
Sequence of ETV1 (P50549 whole entry): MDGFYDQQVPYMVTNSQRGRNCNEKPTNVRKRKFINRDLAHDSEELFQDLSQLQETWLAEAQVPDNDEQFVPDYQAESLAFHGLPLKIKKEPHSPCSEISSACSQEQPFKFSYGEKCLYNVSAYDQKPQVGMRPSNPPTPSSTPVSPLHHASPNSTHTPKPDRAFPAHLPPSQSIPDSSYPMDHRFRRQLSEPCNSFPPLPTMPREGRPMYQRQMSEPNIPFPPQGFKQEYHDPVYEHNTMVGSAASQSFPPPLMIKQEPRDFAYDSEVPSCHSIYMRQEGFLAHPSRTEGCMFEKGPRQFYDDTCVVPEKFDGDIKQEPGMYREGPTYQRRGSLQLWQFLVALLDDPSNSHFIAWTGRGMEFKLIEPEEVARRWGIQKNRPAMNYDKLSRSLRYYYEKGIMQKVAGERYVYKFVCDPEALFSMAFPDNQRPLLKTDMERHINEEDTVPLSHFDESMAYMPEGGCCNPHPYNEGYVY

CTGAAG: the binding signal with FLI1 was 1.02 fold enrichment (6-mer frequency, TF over GST control); with ELK1, 1.14 fold enrichment (6-mer frequency, TF over GST control); in the assay with GABPA it was 1.11 fold enrichment (6-mer frequency, TF over GST control); in the assay with ERG, 1.08 fold enrichment (6-mer frequency, TF over GST control); with ELF1 it was 1.11 fold enrichment (6-mer frequency, TF over GST control); with EHF, 1.02 fold enrichment (6-mer frequency, TF over GST control). Moreover, the binding signal is 1.05 fold enrichment (6-mer frequency, TF over GST control) with SPI1; 1.04 fold enrichment (6-mer frequency, TF over GST control) with SPIB; 1.01 fold enrichment (6-mer frequency, TF over GST control) with ELK3; 1.05 fold enrichment (6-mer frequency, TF over GST control) with FEV; 1.06 fold enrichment (6-mer frequency, TF over GST control) in the assay with ETV5; 1.11 fold enrichment (6-mer frequency, TF over GST control) with HSF1. Moreover, the binding signal was 1.01 fold enrichment (6-mer frequency, TF over GST control) with SPIC; 1.11 fold enrichment (6-mer frequency, TF over GST control) with ELF4; 1.05 fold enrichment (6-mer frequency, TF over GST control) with ELK4; 1.09 fold enrichment (6-mer frequency, TF over GST control) with ETV2; 1.18 fold enrichment (6-mer frequency, TF over GST control) with ELF3; 1.08 fold enrichment (6-mer frequency, TF over GST control) with ETV1.

The values are drawn from article PMC7862700, “An all-to-all approach to the identification of sequence-specific readers for epigenetic DNA modifications on cytosine”.
